{"source": "paper PMC4336329", "about": "(PLoS ONE, 2015)", "note": "The campaign covered roughly 310,000 compounds. About 2,200 (0.71%) showed an effect of 50% or more. The effect is printed as a negative number. For the sample, strong results were picked, then their nearest neighbours and some compounds at random."}
{"molecular_target": "human ether-à-go-go-related gene (hERG) potassium channel (human, UniProt Q12809)", "sequence (Q12809 whole entry, looked up)": "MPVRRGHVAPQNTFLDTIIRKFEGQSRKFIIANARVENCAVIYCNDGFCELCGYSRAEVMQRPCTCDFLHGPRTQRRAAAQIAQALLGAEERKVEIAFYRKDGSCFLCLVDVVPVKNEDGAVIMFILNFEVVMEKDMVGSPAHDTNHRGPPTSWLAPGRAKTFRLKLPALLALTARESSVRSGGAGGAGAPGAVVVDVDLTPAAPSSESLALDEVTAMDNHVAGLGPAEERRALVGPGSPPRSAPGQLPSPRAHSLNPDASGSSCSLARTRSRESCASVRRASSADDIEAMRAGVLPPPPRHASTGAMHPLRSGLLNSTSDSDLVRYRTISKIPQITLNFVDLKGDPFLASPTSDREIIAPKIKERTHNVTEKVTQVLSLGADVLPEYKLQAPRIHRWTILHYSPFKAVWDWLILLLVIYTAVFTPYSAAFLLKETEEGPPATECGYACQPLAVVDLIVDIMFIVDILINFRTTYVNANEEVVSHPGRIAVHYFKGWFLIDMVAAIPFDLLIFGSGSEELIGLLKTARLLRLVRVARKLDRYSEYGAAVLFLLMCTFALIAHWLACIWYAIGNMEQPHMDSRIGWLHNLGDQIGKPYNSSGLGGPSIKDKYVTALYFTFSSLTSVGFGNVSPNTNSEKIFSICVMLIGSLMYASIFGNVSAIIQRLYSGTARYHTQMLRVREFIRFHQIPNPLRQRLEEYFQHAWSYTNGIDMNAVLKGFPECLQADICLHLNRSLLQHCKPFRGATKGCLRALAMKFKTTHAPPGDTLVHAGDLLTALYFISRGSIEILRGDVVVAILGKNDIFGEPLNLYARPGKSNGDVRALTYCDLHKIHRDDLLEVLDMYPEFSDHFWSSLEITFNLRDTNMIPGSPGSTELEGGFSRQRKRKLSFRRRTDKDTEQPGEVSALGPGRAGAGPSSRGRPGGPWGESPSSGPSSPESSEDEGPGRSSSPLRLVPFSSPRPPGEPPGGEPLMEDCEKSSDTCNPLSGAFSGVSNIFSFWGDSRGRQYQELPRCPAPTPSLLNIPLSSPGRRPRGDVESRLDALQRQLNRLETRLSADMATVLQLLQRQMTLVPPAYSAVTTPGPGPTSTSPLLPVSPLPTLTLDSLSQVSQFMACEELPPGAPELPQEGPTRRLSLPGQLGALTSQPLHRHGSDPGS", "assay": "primary screen, population patch clamp on CHO cells stably expressing hERG; higher = less effect of the substance", "units": {"hERG current change (%, negative = inhibition) at 1uM": "%"}}
{"smiles": "O=c1c2ccccc2c(C=NCCO)c(O)n1-c1ccccc1", "hERG current change (%, negative = inhibition) at 1uM": 11}
{"smiles": "CCN1CCN(P2(=O)C=C(c3ccccc3)OC(c3ccccc3)=C2)CC1", "hERG current change (%, negative = inhibition) at 1uM": -86.5}
{"smiles": "COc1cccc(NC(=O)CCNC(=O)C2CCN(S(=O)(=O)c3ccc(F)cc3)CC2)c1", "hERG current change (%, negative = inhibition) at 1uM": 14.9}
{"smiles": "NC(=O)NCc1ccc(F)cc1", "hERG current change (%, negative = inhibition) at 1uM": 4.8}
{"smiles": "COc1cccc(N2CCN(C(=O)CC(NC(=O)c3ccccc3)c3ccccc3)CC2)c1", "note": "(centres unmarked)", "hERG current change (%, negative = inhibition) at 1uM": -27}
{"smiles": "Cc1cccc(CN2CCCC(C(=O)c3ccc4c(c3)OCO4)C2)n1", "note": "(centres unmarked)", "hERG current change (%, negative = inhibition) at 1uM": -16.8}
{"smiles": "CCN(CC)CCNCc1cc(Br)ccc1OCC(=O)NCc1ccccc1.Cl", "hERG current change (%, negative = inhibition) at 1uM": -54.6}
{"smiles": "CCOc1ncccc1C(=O)Nc1ccc(Cl)c(S(=O)(=O)N2CCCC2)c1", "hERG current change (%, negative = inhibition) at 1uM": 2.41}
{"smiles": "O=S1(=O)[C@H]2C[C@@H]3C=C[C@]2(CN1Cc1ccc(C(F)(F)F)cc1)O3", "hERG current change (%, negative = inhibition) at 1uM": 4.34}
{"smiles": "Cn1cc(CN2CCc3c([nH]c4ccccc34)C2C(C)(C)C)cn1", "note": "(centres unmarked)", "hERG current change (%, negative = inhibition) at 1uM": -3.25}
{"smiles": "O=C(c1cc([N+](=O)[O-])ccc1Cl)N1CCN(c2ccc([N+](=O)[O-])cc2)CC1", "hERG current change (%, negative = inhibition) at 1uM": -58.8}
{"smiles": "O=C(CCc1ccccc1)Nc1ccnn1C1CCN(Cc2ccc(OCCO)cc2)CC1", "hERG current change (%, negative = inhibition) at 1uM": -9.11}
{"smiles": "CCC(C)N(C(=O)COC(=O)c1ccccc1SCC(=O)N1CCCC1)C1CCS(=O)(=O)C1", "note": "(centres unmarked)", "hERG current change (%, negative = inhibition) at 1uM": 11.9}
{"smiles": "CN(C)C=Nc1nonc1-c1ccc(Cl)cc1", "hERG current change (%, negative = inhibition) at 1uM": 11.2}
{"smiles": "COc1cccc(C2CCCN2Cc2nc(CC3CC3)no2)c1", "note": "(centres unmarked)", "hERG current change (%, negative = inhibition) at 1uM": 14.5}
{"smiles": "Cc1ccc(NC(=O)C(c2ccccc2)N2CCN(CC(=O)N3CCOCC3)CC2)cc1", "note": "(centres unmarked)", "hERG current change (%, negative = inhibition) at 1uM": -8.48}
{"smiles": "CCCCn1c(N)c(N(CC)C(=O)c2ccc(C#N)cc2)c(=O)[nH]c1=O", "hERG current change (%, negative = inhibition) at 1uM": 14.4}
{"smiles": "CCCCn1c(CCNC(=O)c2ccco2)nc2ccccc21", "hERG current change (%, negative = inhibition) at 1uM": 7.54}
{"smiles": "C/C(=N\\NC(=O)c1cccc(Br)c1)c1cccc(NC(=O)c2ccc(C)o2)c1", "hERG current change (%, negative = inhibition) at 1uM": 2.01}
{"smiles": "CCOC(=O)c1oc2ccccc2c1CN1CCN(C)CC1.Cl", "hERG current change (%, negative = inhibition) at 1uM": -50.2}
{"smiles": "COC(=O)C1=C(c2cc3ccccc3s2)C[C@@H]2CC[C@H]1N2C(=O)NCCCOC(C)C", "hERG current change (%, negative = inhibition) at 1uM": 2.84}
{"smiles": "CCn1ccnc1CN1CCCC(CO)(Cc2cccc(OC)c2)C1", "note": "(centres unmarked)", "hERG current change (%, negative = inhibition) at 1uM": -1.48}
{"smiles": "COC(=O)Oc1ccc(/C=N/NC(=O)CN(c2ccccc2Cl)S(C)(=O)=O)cc1OC", "hERG current change (%, negative = inhibition) at 1uM": 9.16}
{"smiles": "Cc1c(C(=O)Nc2nccs2)oc2ccc(F)cc12", "hERG current change (%, negative = inhibition) at 1uM": 14.5}
{"smiles": "COc1ccccc1Nc1nc(N)nc(CN2CCC(C)CC2)n1", "hERG current change (%, negative = inhibition) at 1uM": -37.3}
{"smiles": "Cn1c(-c2ccc(Br)cc2)cnc1NCc1ccc(C#N)cc1.O=C(O)C(=O)O", "hERG current change (%, negative = inhibition) at 1uM": -77.2}
{"smiles": "CN(C)S(=O)(=O)Oc1ccsc1C(=O)Nc1ccccc1Cl", "hERG current change (%, negative = inhibition) at 1uM": 5.7}
{"smiles": "CC1(C)Cc2cccc(OCC(=O)N3CCN(c4ccc([N+](=O)[O-])cc4)CC3)c2O1", "hERG current change (%, negative = inhibition) at 1uM": -51.8}
{"smiles": "CN(/N=C/c1ccc(Cl)cc1)c1ncc(Cl)cc1C(F)(F)F", "hERG current change (%, negative = inhibition) at 1uM": 14.6}
{"smiles": "CN1CCN(CC(=O)Nc2c(C(=O)c3ccccc3)oc3ccccc23)CC1", "hERG current change (%, negative = inhibition) at 1uM": -83.2}
{"smiles": "CCOC(=O)C(C)n1cnc2c(nnn2Cc2ccc(C)cc2)c1=O", "note": "(centres unmarked)", "hERG current change (%, negative = inhibition) at 1uM": 11.6}
{"smiles": "Cc1cc2nc(C3CCN(Cc4nnnn4Cc4cccs4)CC3)[nH]c2cc1C", "hERG current change (%, negative = inhibition) at 1uM": -72.4}
{"smiles": "COc1ccccc1-c1nnc(SCC(=O)NC2CCS(=O)(=O)C2)n1CCc1ccccc1", "note": "(centres unmarked)", "hERG current change (%, negative = inhibition) at 1uM": 11.2}
{"smiles": "Cc1ccc(C(=O)N/C(=C\\c2ccccc2)C(=O)NCCCn2ccnc2)cc1", "hERG current change (%, negative = inhibition) at 1uM": -87}
{"smiles": "Cl.OCCNc1nc(N2CCCCC2)nc2ccccc12", "hERG current change (%, negative = inhibition) at 1uM": -18.4}
{"smiles": "NC(=O)CSc1nnc(-c2ccccn2)n1N", "hERG current change (%, negative = inhibition) at 1uM": 12.4}
{"smiles": "Cc1c(Cl)cccc1Nc1nc(N)nc(CSC(=S)N2CCOCC2)n1", "hERG current change (%, negative = inhibition) at 1uM": 8.31}
{"smiles": "Cn1c(N2CCN(S(=O)(=O)c3ccc(Cl)cc3)CC2)nc2ccccc21", "hERG current change (%, negative = inhibition) at 1uM": -23.2}
{"smiles": "Cc1ccc(-c2nn(-c3ccccc3Cl)cc2C(=O)NCC2CCCO2)cc1", "note": "(centres unmarked)", "hERG current change (%, negative = inhibition) at 1uM": 18.4}
{"smiles": "Cc1[nH]n(-c2ccccc2)c(=O)c1C=Nc1ccc(S(=O)(=O)Nc2nccs2)cc1", "hERG current change (%, negative = inhibition) at 1uM": 12.2}
{"smiles": "CN(CCCNC(=O)c1cccn2c(=O)c3ccccc3nc12)Cc1ccccc1", "hERG current change (%, negative = inhibition) at 1uM": -75.3}
{"smiles": "O=C(c1cccn2c(=O)c3cc(Cl)ccc3nc12)N1CCN(Cc2ccc3c(c2)OCO3)CC1", "hERG current change (%, negative = inhibition) at 1uM": -33.5}
{"smiles": "Cc1ccc(C(=O)N/C(=C/c2ccc(-c3ccc([N+](=O)[O-])cc3)o2)C(=O)NCCCN(C)C)cc1", "hERG current change (%, negative = inhibition) at 1uM": -78}
{"smiles": "O=C(O)C(=O)O.OC1CCCN(CC(O)COC(c2ccc(F)cc2)c2ccc(F)cc2)C1", "note": "(centres unmarked)", "hERG current change (%, negative = inhibition) at 1uM": -14.2}
{"smiles": "CCN(CC)C(=O)Oc1cc(=O)n(C)c2ccccc12", "hERG current change (%, negative = inhibition) at 1uM": 6.19}
{"smiles": "COc1ccc(CN2CCN(C(C)C)C(CCO)C2)cc1Cn1cccn1", "note": "(centres unmarked)", "hERG current change (%, negative = inhibition) at 1uM": 12}
{"smiles": "COCCCNC(=S)N1CCN(c2ccc([N+](=O)[O-])cc2)CC1", "hERG current change (%, negative = inhibition) at 1uM": -64.8}
{"smiles": "Cc1[nH]c(=O)[nH]c(=O)c1S(=O)(=O)N1CCC(C(=O)NC(C)c2ccccc2)CC1", "note": "(centres unmarked)", "hERG current change (%, negative = inhibition) at 1uM": 7.35}
{"smiles": "COc1ccc(N(CC(=O)NCc2ccc(C)cc2)S(=O)(=O)c2c(C)[nH]c(=O)[nH]c2=O)cc1", "hERG current change (%, negative = inhibition) at 1uM": 16}
{"smiles": "CC(Oc1ccc(Cl)cc1Cl)C(=O)OCC(=O)c1c(N)n(C)c(=O)n(C)c1=O", "note": "(centres unmarked)", "hERG current change (%, negative = inhibition) at 1uM": -57.5}
{"smiles": "COc1ccc2c(c1)c1c(n2C(C)=O)C(OC(C)=O)=NCC1", "hERG current change (%, negative = inhibition) at 1uM": 2.42}
{"smiles": "Cc1cc2c(cc1C)N(Cc1ccc(Cl)cc1)C1=NCCCN12", "hERG current change (%, negative = inhibition) at 1uM": -28.4}
{"smiles": "COc1ccc(CN2CCN(c3ccccc3F)CC2)c(OC)c1", "hERG current change (%, negative = inhibition) at 1uM": -57.8}
{"smiles": "CCOC(=O)N1CCC(N2CCCC(C(=O)c3cc(F)ccc3OC)C2)CC1", "note": "(centres unmarked)", "hERG current change (%, negative = inhibition) at 1uM": -52.2}
{"smiles": "O=C(NCc1ccco1)C(=O)NCC1OCCCN1S(=O)(=O)c1ccc(F)cc1", "note": "(centres unmarked)", "hERG current change (%, negative = inhibition) at 1uM": 10}
{"smiles": "COc1cccc(NC(=O)CN(C)C(=O)c2ccc(NC3CC3)c([N+](=O)[O-])c2)c1", "hERG current change (%, negative = inhibition) at 1uM": -40.8}
{"smiles": "O=[N+]([O-])c1ccc(CN2CCCCCC2)cc1", "hERG current change (%, negative = inhibition) at 1uM": -0.361}
{"smiles": "Brc1ccc(-c2cnco2)cc1", "hERG current change (%, negative = inhibition) at 1uM": 9.53}
{"smiles": "CCOC(=O)C(C)Sc1nc2c(c(=O)[nH]c(=O)n2C)n1CCc1ccccc1", "note": "(centres unmarked)", "hERG current change (%, negative = inhibition) at 1uM": -5.6}
